In PubChem BioAssay AID1159580 (chemical genetic matrix, 2015):
“And” between values parts separate entries of the source, which are not always exact repeats. Equal values may be shown once. About 2,000 (36%) of roughly 5,500 compounds were called active. Roughly 18% stayed inconclusive and do not appear here. No stated cut-off is given here; in the data, active means normalized growth mostly below about 0.91 (no sharp cut-off); inconclusive means no clear call, values can overlap the other calls; inactive means mostly above about 0.92. The list shows a part of the results.

Assay: chemical genetic growth profiling, strain panel (AID 1159580);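 further: tested at 20 µM; growth read once vehicle control cultures reached saturation at 30 °C; 1 = growth at the plate median or of vehicle wells; lower values mean less growth of the strain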
Details: S. cerevisiae deletion strains, growth OD

Measured: normalized growth

CC(=O)[O][Hg][c]1ccccc1
active: locus YAL013W, strain DEP1, hits give low values 0.0588 | locus YAL021C, strain ccr4, hits give low values 0.0671 | locus YAL026C, strain drs2, hits give low values 0.0633 | locus YAL030W, strain snc1, hits give low values 0.0569 | locus YBL061C, strain skt5, hits give low values 0.0592 | locus YBR009C, strain hhf1, hits give low values 0.066 | locus YBR021W, strain FUR4, hits give low values 0.089 | locus YBR023C, strain chs3, hits give low values 0.0614 | locus YBR171W, strain sec66, hits give low values 0.0817 | locus YBR229C, strain ROT2, hits give low values 0.0467 | locus YBR231C, strain swc5, hits give low values 0.0619 | locus YBR279W, strain paf1, hits give low values 0.0597 | locus YCL011C, strain gbp2, hits give low values 0.0585 | locus YCL016C, strain dcc1, hits give low values 0.0648 | locus YCL029C, strain bik1, hits give low values 0.0611 | locus YCL061C, strain MRC1, hits give low values 0.066 | locus YCL069W, strain vba3, hits give low values 0.062 | locus YCR088W, strain abp1, hits give low values 0.0606 | locus YDL005C, strain med2, hits give low values 0.0736 | locus YDL035C, strain GPR1, hits give low values 0.0539 | locus YDL040C, strain nat1, hits give low values 0.0587 | locus YDL074C, strain BRE1, hits give low values 0.0962 | locus YDL101C, strain DUN1, hits give low values 0.0592 | locus YDL134C, strain PPH21, hits give low values 0.0501 | locus YDL185W, strain tfp1, hits give low values 0.0588 | locus YDL192W, strain arf1, hits give low values 0.0622 | locus YDR001C, strain nth1, hits give low values 0.0585 | locus YDR069C, strain doa4, hits give low values 0.063 | locus YDR101C, strain arx1, hits give low values 0.0626 | locus YDR137W, strain rgp1, hits give low values 0.0849 | locus YDR150W, strain NUM1, hits give low values 0.0584 | locus YDR159W, strain sac3, hits give low values 0.0919 | locus YDR162C, strain NBP2, hits give low values 0.0545 | locus YDR195W, strain ref2 0.124 | locus YDR297W, strain sur2, hits give low values 0.0565 | locus YDR318W, strain mcm21, hits give low values 0.0644 | locus YDR334W, strain swr1, hits give low values 0.0648 | locus YDR335W, strain msn5, hits give low values 0.0613 | locus YDR388W, hits give low values 0.0584 | locus YDR392W, strain spt3, hits give low values 0.1 | locus YDR502C, strain sam2, hits give low values 0.0611 | locus YEL003W, strain gim4, hits give low values 0.0567 | locus YEL037C, strain rad23, hits give low values 0.0594 | locus YEL061C, strain CIN8 (second series), hits give low values 0.0646 | locus YEL061C, strain CIN8, hits give low values 0.0509 | locus YER015W, strain faa2, hits give low values 0.0603 | locus YER016W, strain bim1, hits give low values 0.0596 | locus YER110C, hits give low values 0.079 | locus YER111C, strain swi4, hits give low values 0.0727 | locus YER155C, strain BEM2 (second series), hits give low values 0.0919 | locus YER155C, strain BEM2, hits give low values 0.066 | locus YER167W, strain BCK2, hits give low values 0.0545 | locus YFR010W, strain ubp6, hits give low values 0.0677 | locus YGL078C, strain dbp3, hits give low values 0.0571 | locus YGL086W, strain mad1, hits give low values 0.0571 | locus YGL167C, strain pmr1, hits give low values 0.073 | locus YGL173C, strain kem1, hits give low values 0.0683 | locus YGL227W, strain vid30, hits give low values 0.0651 | locus YGL240W, strain doc1, hits give low values 0.077 | locus YGL248W, strain PDE1, hits give low values 0.0503 | locus YGL253W, strain hxk2, hits give low values 0.055 | locus YGR078C, strain PAC10, hits give low values 0.0552 | locus YGR135W, strain pre9, hits give low values 0.0651 | locus YGR229C, strain SMI1, hits give low values 0.0631 | locus YGR252W, strain gcn5, hits give low values 0.166 | locus YHR013C, strain ard1, hits give low values 0.105 | locus YHR027C, strain rpn1, hits give low values 0.0615 | locus YHR030C, strain SLT2, hits give low values 0.0511 and 0.112 | locus YHR079C, strain IRE1 (second series), hits give low values 0.0572 | locus YHR079C, strain IRE1, hits give low values 0.12 | locus YHR094C, strain hxt1, hits give low values 0.0582 | locus YHR129C, strain ARP1, hits give low values 0.0567 | locus YHR142W, strain chs7, hits give low values 0.0763 | locus YHR200W, strain rpn10, hits give low values 0.0605 | locus YIL066C, strain RNR3, hits give low values 0.059 | locus YIL073C, strain SPO22, hits give low values 0.112 | locus YIL125W, strain kgd1, hits give low values 0.0567 | locus YIR030C, strain dcg1, hits give low values 0.0603 | locus YJL092W, strain hpr5, hits give low values 0.0589 | locus YJL095W, strain BCK1 (second series), hits give low values 0.0569 | locus YJL095W, strain BCK1, hits give low values 0.0577 and 0.107 | locus YJL115W, strain asf1, hits give low values 0.0743 | locus YJL129C, strain trk1, hits give low values 0.0912 | locus YJL134W, strain LCB3, hits give low values 0.0514 | locus YJL154C, strain vps35, hits give low values 0.0614 | locus YJL164C, strain tpk1, hits give low values 0.0658 | locus YJL166W, strain qcr8, hits give low values 0.0602 | locus YJL168C, strain set2, hits give low values 0.0596 | locus YJL187C, strain SWE1 (second series), hits give low values 0.0495 | locus YJL187C, strain SWE1, hits give low values 0.0566 | locus YJR043C, strain POL32, hits give low values 0.069
